Screen size: about 330,000 compounds; about 980 (0.3%) were called active. The list comes from a sample in which actives are over-represented; it also holds similar structures and randomly drawn compounds. Unmarked numbers belong to inactive results.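 The calls were made as follows: active = percent response vs DMSO below 50%; inconclusive = fewer than 70 events counted for the yeast strain; inactive = the rest.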

This assay is described as follows: RPL19A-GFP expression modulators in yeast, primary screen, cell-based, S. cerevisiae, multiplex flow cytometry, MLPCN (AID 2025).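 Also: median channel GFP fluorescence of the barcoded RPL19A-GFP strain; ratio of sample median GFP to plate DMSO average so 100% = DMSO; lower means less RPL19A-GFP as with rapamycin TOR inhibition.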 As to conditions: S. cerevisiae RPL19A-GFP strain, 3 h, at 10 µM, stronger effect = lower value.
As for `COCC(C)OC(=O)c1c(N)n(CCCN2CCOCC2)c2nc3ccccc3nc12` (stereo unspecified), the percent response vs DMSO is 27% [may fluoresce violet] (active).
For the compound `COc1ccc(NC(=O)CN(C)C(=O)CC2CCCCC2)cc1`, the percent response vs DMSO was 96.3%.
The value for `O=C(Cn1[nH]c(=O)c2ccccc2c1=O)Nc1cccc(-c2nnc3n2CCCCC3)c1` was 17.9% [may fluoresce violet] (active); that for `CC(=O)c1c(C)c[nH]c1C` was 101%.
In the case of `O=C(CCC(=O)c1ccccc1)NCc1cccc(C(F)(F)F)c1`, the percent response vs DMSO was 98.9%.
For `O=C(Nc1ccc(Cl)cc1)Nc1nnc(/C=C/c2ccccc2)s1` the value was 97.4%; for `O=C(CSc1ccccn1)Nc1nc2c(ccc3ccccc32)s1`, 106%.
For the compound `CCOC(=O)C1CCN(C(=O)CN2C(=O)c3cccnc3Oc3ccc(C)cc32)CC1`, the percent response vs DMSO was 97.7%.
`COCCN(C(=O)CSCc1ccc(C)cc1)c1c(N)n(CC(C)C)c(=O)[nH]c1=O`: the percent response vs DMSO was 93.3%.
For `Cc1ccc(C)c(OCC(=O)N2CCN(C(=O)c3ccco3)CC2)c1` the value was 110%.
For the compound `Cc1ccc(C(=O)Nc2c(C#N)c(C)c(C)n2Cc2ccccc2)cc1`, the percent response vs DMSO is 43.3% [may fluoresce violet] (active).
For `COc1cc(C(=O)NCCOC(=O)c2cccc(N(C)C)c2)cc(OC)c1OC` the value was 101%; for `COc1cc(C(C(=O)NC2CCCC2)N(C(=O)c2ccco2)c2ccccc2C(C)=O)cc(OC)c1OC` (stereo unspecified), 108%.
The value for `COc1ccc(/C(C)=N/NC(=O)c2ccc3nc[nH]c3c2)cc1` was 22.1% [may fluoresce violet] (active); that for `Cc1noc(C)c1S(=O)(=O)NCCc1ccc(S(N)(=O)=O)cc1` was 95.7%.
For `COc1cccc(NC(=O)NCCN2CCCCC2)c1` the value was 96%; for `Cc1c(C#N)c(NC(=O)c2ccccc2)n(Cc2ccccc2)c1C`, 92.3%; for `COc1ccccc1CNC(=O)C1CCN(S(=O)(=O)c2ccc3c(c2)CC(C)N3C(=O)C2CC2)CC1` (stereo unspecified), 102%.
As to `O=C(NCc1ccccn1)c1ccc2nc(-c3ccco3)c(-c3ccco3)nc2c1`, the percent response vs DMSO is 99.4%.
The value for `CCCS(=O)(=O)N1CCCC(C(=O)NCCN2CCCCC2C)C1` (stereo unspecified) was 104%.
For `CCOc1ccc(S(=O)(=O)N2CCC(c3ccccc3)CC2)cc1C(=O)O` the value was 99.8%; for `COc1cccc(C2SCC(=O)N2c2cccc(C)c2)c1OC` (stereo unspecified), 49.7% [may fluoresce violet] (active).
The value for `COc1ccc(CC(NC(C)=O)C(=O)NC2CCN(C(=O)c3ccc(OC)c(OC)c3)CC2)cc1OC` (stereo unspecified) was 93.8%.
On to `COc1ccc(-c2cn3cccnc3n2)cc1`, for which the percent response vs DMSO is 98.9%.
For `COc1ccc(S(=O)(=O)N2CCOC2CNC(=O)C(=O)NCc2ccncc2)cc1C` (stereo unspecified), the percent response vs DMSO is 99.3%.
The value for `Cc1ccc(NC(=O)CCOc2ccccc2)cc1S(=O)(=O)Nc1ccccc1Cl` was 102%.
The value for `Cc1c(C(=O)Nc2cccc(-c3nnc4n3CCCCC4)c2)oc2ccccc12` was 111%.
For `Cc1cccc(N2CCN(C(=O)CN(C)S(=O)(=O)c3ccc4c(c3)CCC(=O)N4)CC2)c1C` the value was 99.3%; for `COc1ccc(CN(Cc2ccco2)S(=O)(=O)c2ccc(S(=O)(=O)N3CCCC3)cc2)cc1`, 107%; for `Nc1nc(SCc2cccc(Br)c2)n[nH]1`, 99.2%.
For the compound `CC(=O)C12CC(C)=C(C)CC1CC1C3CCC4=CC(=O)CCC4(C)C3CCC12C` (stereo unspecified), the percent response vs DMSO is 99.3%.
For `Cc1ccc(N2CCN(S(=O)(=O)c3ccc(F)cc3)CC2)c(C)c1` the value was 94.2%.
As to `CN(C)C(=O)c1cc(Br)ccc1Cl`, the percent response vs DMSO is 95.1%.
On to `C=CCOC(=O)C1=C(C)OC(N)=C(C#N)C1c1ccc(F)cc1` (stereo unspecified), for which the percent response vs DMSO was 91.2%.
For the compound `O=C(CN1CCCC1)N1CCN(c2ccccc2)CC1`, the percent response vs DMSO is 90.5%.
The value for `NCCCCCC(=O)N/N=C/c1ccc2nccnc2c1` was 48% [may fluoresce violet] (active); that for `Cn1c(=O)oc2cc(S(=O)(=O)NCCC(=O)NCc3ccccc3Cl)ccc21` was 106%; that for `Cc1cc(N2CCOCC2)nc2ccc(NC(=S)N3CCN(Cc4ccccc4)CC3)cc12` was 105%.
The value for `CCOc1cc(N2CCOCC2)c(OCC)cc1NC(=O)c1cc(C)nc2ccccc12` was 101%; that for `COc1ccc(-c2nnn(Cc3nc(N)nc(N4CCCCC4)n3)n2)cc1` was 98.7%.
For `O=C(Nc1cc2c3c(c1)CC(=O)N3CCC2)c1ccccc1F` the value was 43.6% [may fluoresce violet] (active); for `CCOC(=O)C1Nc2ccc(C(F)(F)F)cc2C2C=CCC12` (stereo unspecified), 93.3%; for `O=C(N/N=C/c1ccc(Cl)c(Cl)c1)c1ccc2nc[nH]c2c1`, 99.3%.
With `O=C1CSC(=S)N1c1ccc(Cl)c(Cl)c1`, the percent response vs DMSO was 109%.
For `O=C(CCS(=O)(=O)c1cccc2nonc12)NCCc1ccccc1Cl` the value was 104%; for `CCc1ccc(-c2cc(C)no2)cc1S(=O)(=O)NCCc1ccc(S(N)(=O)=O)cc1`, 33.8% [may fluoresce violet] (active).
As for `Cc1c2cnn(CC(=O)NCc3ccccn3)c(=O)c2c(C)n1Cc1ccc(Cl)cc1`, the percent response vs DMSO is 28.5% [may fluoresce violet] (active).
For `Cc1cccc(NC(=O)Cn2c(=O)n(Cc3ccccc3)c(=O)c3c(C)c(C)sc32)c1` the value was 104%.
The value for `Nc1c(-c2ccccc2)nnn1Cc1ccccc1` was 93.1%.
For `COc1cc(SC)ccc1C(=O)NNC(=O)C1COc2ccccc2O1` (stereo unspecified) the value was 95%; for `CCCc1nn2c(=O)cc(CSCC(=O)Nc3cccc(C)c3)nc2s1`, 98%.
Take `CCOC(=O)N1CCC(N(CCOC)C(=O)Nc2ccc(C)c(C)c2)CC1`: the percent response vs DMSO was 89.6%.
For `CCN(CC)c1ccc(C(=O)N/N=C(\C)c2cccc(OC)c2)cc1` the value was 103%; for `COc1ccccc1-n1nnnc1S(=O)(=O)Cc1ccc(Cl)cc1`, 102%; for `O=C(COc1ccccc1)Nc1cc2c3c(c1)CC(=O)N3CCC2`, 101%.
For `N#Cc1ccc(C(=O)Nc2nc(-c3cccs3)c(C(=O)C(F)(F)F)s2)cc1` the value was 97.5%; for `CC1(c2ccc3ccccc3c2)NC(=O)NC1=O` (stereo unspecified), 105%; for `Cc1cccc(NC(=O)c2cccc(C(=O)Nc3cccc(C)c3C)n2)c1C`, 49.4% [may fluoresce violet] (active).
On to `Cc1cc(NC(=O)CSc2nccn2-c2ccc([N+](=O)[O-])cc2)no1`, for which the percent response vs DMSO was 98.9%.
Take `COc1cc(C(=O)NC2CCN(C)CC2)ccc1Nc1ncc2c(n1)N(C1CCC(O)CC1)CCC(=O)N2C` (stereo unspecified): the percent response vs DMSO was 90.7%.
The value for `CN1CCN(C2Cc3ccc(Cl)cc3Sc3ccc(F)cc32)CC1` (stereo unspecified) was 100%; that for `CCCCC(CC)CNC(=O)C(=O)C1C(=O)Nc2ccccc21` (stereo unspecified) was 96.8%.
With `CCNS(=O)(=O)c1ccc(NC(=O)c2cncc(Br)c2)cc1`, the percent response vs DMSO is 96.5%.
For `CSc1cccc(NC(=O)C2CCCN2S(=O)(=O)c2ccc3c(c2)CCC(=O)N3)c1` (stereo unspecified) the value was 100%; for `Cn1ccs/c1=N\S(=O)(=O)c1ccc(C(C)(C)C)cc1`, 43.3% [may fluoresce violet] (active).
With `CC(C)CCN1CCN=C1N(C)C`, the percent response vs DMSO was 99.1%.
For `Cc1c(C)n2c(SCC(=O)NC3CCCC3)nnc2[nH]c1=O` the value was 88%; for `CC(=O)c1ccc(N2CCN(C(=O)CCNC(=O)Cn3ccc4ccccc4c3=O)CC2)cc1`, 104%.
For `CCc1ccc(OCC2c3cc(OC)c(OC)cc3CCN2C(C)=O)cc1` (stereo unspecified) the value was 42.9% [may fluoresce violet] (active).
The value for `CC(C)(C)NC(=O)C(c1ccc(Cl)cc1)N(CCO)C(=O)c1snc(C(N)=O)c1N` (stereo unspecified) was 99.5%; that for `Cc1cc(-c2ccc(C)c(S(=O)(=O)Nc3ccc(S(N)(=O)=O)cc3)c2)on1` was 99%.
As for `Cc1nc2ccccc2c(=O)n1NC(=O)c1ccccc1`, the percent response vs DMSO was 100%.
The value for `Cc1c(NC(=O)c2c([N+](=O)[O-])cnn2C)c(=O)n(-c2ccccc2)n1C` was 41.5% [may fluoresce violet] (active); that for `O=C(O)c1ccc(S(=O)(=O)N2CCOCC2)o1` was 47.2% [may fluoresce violet] (active); that for `Cc1nc(C)c(C(=O)Nc2cccc(C)c2C)o1` was 98.6%.
The value for `O=C1CN(C(=O)COc2c(Cl)cccc2Cl)c2ccccc2N1` was 91.8%; that for `CC(=O)O[C@]1(C(C)=O)CC[C@H]2[C@@H]3C=C(C)C4=CC(=O)CC[C@]4(C)[C@H]3CC[C@@]21C` was 33% [may fluoresce violet] (active).
The value for `C=CCNC(=O)C12CC3CC(C1)CC(C(=O)NCC=C)(C3)C2` was 98.2%.
For `Clc1c(OCCCn2ccnc2)ccc2ccccc12`, the percent response vs DMSO is 99.7%.
For `C/C(=N\NS(=O)(=O)c1ccccc1)c1c(O)cc(C)oc1=O` the value was 105%; for `C=CCN(CC=C)S(=O)(=O)c1ccc(C(=O)Nc2nc3c(s2)CCc2ccccc2-3)cc1`, 103%; for `COc1cc(NC(=O)c2ccc(-c3csc(C)n3)cc2)c(OC)cc1Cl`, 102%.
The value for `CCCCNC(=O)CCNC(=O)c1ccc(C(C)(C)C)cc1` was 47.4% [may fluoresce violet] (active).
For `COc1ccccc1OCCNc1cc(N2CCOCC2)ccc1[N+](=O)[O-]` the value was 99.1%; for `Cc1cc(NC(=O)COc2ccc([N+](=O)[O-])cc2)no1`, 105%; for `COc1ccc(N(CCC#N)S(=O)(=O)c2ccc(Cl)cc2)cc1`, 99.2%.

The values above are taken from PubChem BioAssay AID2025 (NMMLSC, 2009).
